The text below walks through data of paper PMC11006913.

Positions count from the first letter of the chain named.

What all share (assay): PBM; 200 nM protein, PBS
What all share (conditions): dsDNA, one strand shown

Assay [1] addresses NKX2-5 (Homo sapiens, UniProt P52952 125-210, R139K).
The target in assay [2] is T1, NKX2-4 (Homo sapiens, UniProt Q9H2Z4 175-261, P217L).
T1 sequence: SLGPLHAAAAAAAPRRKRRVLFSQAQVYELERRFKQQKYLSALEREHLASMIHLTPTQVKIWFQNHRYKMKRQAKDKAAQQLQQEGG

Assay [3] deals with T2, NKX2-4 (Homo sapiens, UniProt Q9H2Z4 175-261, T231S).
T2 sequence: T1 sequence with L43P, T57S

Assay [4] has as its target T3, NKX2-4 (Homo sapiens, UniProt Q9H2Z4 175-261).
T3 sequence: T1 sequence with L43P

Assay [5] addresses T4, NKX2-6 (Homo sapiens, UniProt A6NCS4 118-204, R150C).
T4 sequence: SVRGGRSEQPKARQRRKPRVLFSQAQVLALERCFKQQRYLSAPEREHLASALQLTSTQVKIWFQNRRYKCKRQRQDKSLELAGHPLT

For assay [6], the target named is T5, NKX2-6 (Homo sapiens, UniProt A6NCS4 118-204).
T5 sequence: T4 sequence with C33R

In assay [7] the target is T6, NKX2-4 (Homo sapiens, UniProt Q9H2Z4 175-261, R246Q).
T6 sequence: T1 sequence with L43P, R72Q

The target of assay [8] is T7, NKX2-6 (Homo sapiens, UniProt A6NCS4 118-204, F151L).
T7 sequence: T4 sequence with C33R, F34L

For assay [9], the target named is NKX2-5 (Homo sapiens, UniProt P52952 125-210).
Assay [10] deals with NKX3-2 (Homo sapiens, UniProt P78367 192-278, P234S).
Assay [11] deals with NKX3-2 (Homo sapiens, UniProt P78367 192-278).
NKX3-2 (Homo sapiens, UniProt P78367 192-278), sequence (P78367 192-278): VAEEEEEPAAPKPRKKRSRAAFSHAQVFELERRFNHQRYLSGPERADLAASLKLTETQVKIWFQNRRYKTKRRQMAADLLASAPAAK

NKX2-5 (Homo sapiens, UniProt P52952 125-210, R139K), sequence (P52952 125-210 R139K): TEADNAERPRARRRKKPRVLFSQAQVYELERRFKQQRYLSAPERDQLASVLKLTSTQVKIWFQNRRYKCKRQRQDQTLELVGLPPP
NKX2-5 (Homo sapiens, UniProt P52952 125-210), sequence (P52952 125-210): as the sequence (P52952 125-210 R139K) above, with K15R counted along it
NKX3-2 (Homo sapiens, UniProt P78367 192-278, P234S), sequence (P78367 192-278 P234S): as the sequence (P78367 192-278) above, with P43S counted along it

Regarding AGTACTTG, the binding signal in [1] is 12.5 upbm affinity estimate (log intensity, higher = more binding, comparable within an allelic series); in assay [2] it was 12.5 upbm affinity estimate (log intensity, higher = more binding, comparable within an allelic series); in assay [3] it was 12.9 upbm affinity estimate (log intensity, higher = more binding, comparable within an allelic series); in assay [4], 12.4 upbm affinity estimate (log intensity, higher = more binding, comparable within an allelic series); in assay [5] it was 11.6 upbm affinity estimate (log intensity, higher = more binding, comparable within an allelic series); in [6] it was 13.5 upbm affinity estimate (log intensity, higher = more binding, comparable within an allelic series). In addition, the binding signal in assay [7] was 13 upbm affinity estimate (log intensity, higher = more binding, comparable within an allelic series); in assay [8] it was 10.8 upbm affinity estimate (log intensity, higher = more binding, comparable within an allelic series); in [9], 12.3 upbm affinity estimate (log intensity, higher = more binding, comparable within an allelic series).
For the sequence CCCACTTA, the binding signal in [1] is 13 upbm affinity estimate (log intensity, higher = more binding, comparable within an allelic series); in assay [2], 12.7 upbm affinity estimate (log intensity, higher = more binding, comparable within an allelic series); in assay [3], 13 upbm affinity estimate (log intensity, higher = more binding, comparable within an allelic series); in assay [4], 12.6 upbm affinity estimate (log intensity, higher = more binding, comparable within an allelic series); in [5], 12.2 upbm affinity estimate (log intensity, higher = more binding, comparable within an allelic series); in assay [6], 13.7 upbm affinity estimate (log intensity, higher = more binding, comparable within an allelic series). In addition, the binding signal in [7] was 13.1 upbm affinity estimate (log intensity, higher = more binding, comparable within an allelic series); in [8], 11.1 upbm affinity estimate (log intensity, higher = more binding, comparable within an allelic series); in [10], 13.2 upbm affinity estimate (log intensity, higher = more binding, comparable within an allelic series); in assay [9] it was 12.9 upbm affinity estimate (log intensity, higher = more binding, comparable within an allelic series); in assay [11], 13.2 upbm affinity estimate (log intensity, higher = more binding, comparable within an allelic series).
For CACTTGAC, the binding signal in assay [1] is 12.9 upbm affinity estimate (log intensity, higher = more binding, comparable within an allelic series); in [2] it was 12.7 upbm affinity estimate (log intensity, higher = more binding, comparable within an allelic series); in [3] it was 13.1 upbm affinity estimate (log intensity, higher = more binding, comparable within an allelic series); in assay [4] it was 12.6 upbm affinity estimate (log intensity, higher = more binding, comparable within an allelic series); in [5], 11.9 upbm affinity estimate (log intensity, higher = more binding, comparable within an allelic series); in assay [6], 13.7 upbm affinity estimate (log intensity, higher = more binding, comparable within an allelic series). In addition, the binding signal in assay [7] is 13.3 upbm affinity estimate (log intensity, higher = more binding, comparable within an allelic series); in [8] it was 11.2 upbm affinity estimate (log intensity, higher = more binding, comparable within an allelic series); in [10], 12.1 upbm affinity estimate (log intensity, higher = more binding, comparable within an allelic series); in [9] it was 12.9 upbm affinity estimate (log intensity, higher = more binding, comparable within an allelic series); in assay [11] it was 12.2 upbm affinity estimate (log intensity, higher = more binding, comparable within an allelic series).
TAAGTGGA: the binding signal in assay [1] is 13.2 upbm affinity estimate (log intensity, higher = more binding, comparable within an allelic series); in [2] it was 12.8 upbm affinity estimate (log intensity, higher = more binding, comparable within an allelic series); in [3], 13.2 upbm affinity estimate (log intensity, higher = more binding, comparable within an allelic series); in assay [4] it was 12.6 upbm affinity estimate (log intensity, higher = more binding, comparable within an allelic series); in assay [5], 12.3 upbm affinity estimate (log intensity, higher = more binding, comparable within an allelic series); in assay [6], 13.9 upbm affinity estimate (log intensity, higher = more binding, comparable within an allelic series). Moreover, the binding signal in assay [7] was 13.3 upbm affinity estimate (log intensity, higher = more binding, comparable within an allelic series); in assay [8] it was 11.3 upbm affinity estimate (log intensity, higher = more binding, comparable within an allelic series); in [10], 13.2 upbm affinity estimate (log intensity, higher = more binding, comparable within an allelic series); in assay [9], 13.1 upbm affinity estimate (log intensity, higher = more binding, comparable within an allelic series); in [11], 13.3 upbm affinity estimate (log intensity, higher = more binding, comparable within an allelic series).
Turning to CACTTAAA, the binding signal in assay [1] is 13.1 upbm affinity estimate (log intensity, higher = more binding, comparable within an allelic series); in assay [2], 12.7 upbm affinity estimate (log intensity, higher = more binding, comparable within an allelic series); in assay [3], 13.1 upbm affinity estimate (log intensity, higher = more binding, comparable within an allelic series); in assay [4], 12.6 upbm affinity estimate (log intensity, higher = more binding, comparable within an allelic series); in assay [5], 12 upbm affinity estimate (log intensity, higher = more binding, comparable within an allelic series); in [6] it was 13.8 upbm affinity estimate (log intensity, higher = more binding, comparable within an allelic series). The binding signal in assay [7] is 13.2 upbm affinity estimate (log intensity, higher = more binding, comparable within an allelic series); in assay [8], 11.4 upbm affinity estimate (log intensity, higher = more binding, comparable within an allelic series); in assay [10], 12.7 upbm affinity estimate (log intensity, higher = more binding, comparable within an allelic series); in assay [9], 13 upbm affinity estimate (log intensity, higher = more binding, comparable within an allelic series); in assay [11], 12.8 upbm affinity estimate (log intensity, higher = more binding, comparable within an allelic series).
For the sequence CCACTTCA, the binding signal was 12.9 upbm affinity estimate (log intensity, higher = more binding, comparable within an allelic series) in assay [1]; 12.9 upbm affinity estimate (log intensity, higher = more binding, comparable within an allelic series) in assay [2]; 13.2 upbm affinity estimate (log intensity, higher = more binding, comparable within an allelic series) in assay [3]; 12.7 upbm affinity estimate (log intensity, higher = more binding, comparable within an allelic series) in assay [4]; 12 upbm affinity estimate (log intensity, higher = more binding, comparable within an allelic series) in assay [5]; 13.7 upbm affinity estimate (log intensity, higher = more binding, comparable within an allelic series) in [6]. Further, the binding signal in assay [7] was 13.4 upbm affinity estimate (log intensity, higher = more binding, comparable within an allelic series); in [8], 11 upbm affinity estimate (log intensity, higher = more binding, comparable within an allelic series); in [10], 12.8 upbm affinity estimate (log intensity, higher = more binding, comparable within an allelic series); in assay [9], 12.9 upbm affinity estimate (log intensity, higher = more binding, comparable within an allelic series); in [11], 12.8 upbm affinity estimate (log intensity, higher = more binding, comparable within an allelic series).
